Assay results taken from the supplement of paper PMC3334620.
The full ranking holds about 33,000 sequences; the median of “E-score (-0.5 to 0.5)” is about -0.035, and the highest 2% start at about 0.34. The entries come from a sample that favours the highest values as a whole.

What follows are sequences tested against T1, Mot3 (UniProt P54785) (assay: PBM E-score (8-mer binding enrichment) (E-score (-0.5 to 0.5)); higher = stronger / more preferred TF binding). Settings: protein concentration: 200 nM; construct: GST-full length.
T1 sequence: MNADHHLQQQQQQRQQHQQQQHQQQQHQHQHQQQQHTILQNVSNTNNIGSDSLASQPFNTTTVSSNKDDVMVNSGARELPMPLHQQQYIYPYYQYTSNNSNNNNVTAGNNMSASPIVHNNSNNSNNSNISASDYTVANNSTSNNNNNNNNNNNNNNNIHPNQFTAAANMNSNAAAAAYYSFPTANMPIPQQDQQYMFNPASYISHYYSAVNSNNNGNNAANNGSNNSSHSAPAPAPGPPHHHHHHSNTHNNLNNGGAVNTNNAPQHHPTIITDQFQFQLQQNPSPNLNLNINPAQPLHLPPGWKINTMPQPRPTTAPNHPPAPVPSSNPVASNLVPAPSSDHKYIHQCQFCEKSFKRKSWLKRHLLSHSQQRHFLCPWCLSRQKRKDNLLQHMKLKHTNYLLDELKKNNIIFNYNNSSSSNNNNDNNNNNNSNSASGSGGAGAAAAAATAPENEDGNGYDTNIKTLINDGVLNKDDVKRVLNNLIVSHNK
Description: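 Universal 'all 10-mer' protein binding microarrays (Agilent AMADID 015681) probed with GST-tagged S. cerevisiae TFs (full-length or DBD) made by in vitro transcription/translation (PURExpress), about 100-200 nM. Bound TF was detected with fluorescent anti-GST. Each ungapped 8-mer (which stands for itself and its reverse complement) is scored by the PBM enrichment score (E-score), a modified Wilcoxon-Mann-Whitney statistic from -0.5 to +0.5, computed with the Universal PBM Analysis Suite. Scale: above 0.35 generally sequence-specific binding.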

Sequence	PBM E-score
CCAGGCGC	-0.00734
AGTATCGA	0.122
AGCATGTA	0.354
ATTAAGGC	0.378
AGGACACT	-0.159
TAGAGAAA	-0.0644
GAACTCGC	-0.0603
TGAAGGCA	0.483
AGAGCACT	-0.0229
GATGTAGA	0.195
CACCTCCA	-0.138
ATCAGGAT	-0.12
ATACAGGC	0.333
GTGCCCAA	0.392
CTACGCTC	-0.0123
ACCCGCAA	-0.0644
CGACTTTC	0.0333
CAAGGCAA	0.479
GTGGGTAA	-0.0112
AACACGAC	0.344
ACCGTGTG	0.175
ATAAGTTA	0.213
AAGCCCAT	-0.253
GATTTACA	0.332
CCTAGAAA	0.0447

Sequence	PBM E-score
ACAGGTAT	0.194
TAACATCA	0.25
ACAGCGGC	-0.112
GCAGGCGA	0.123
TAAAGGAA	0.383
CAGGAACA	0.449
CCTACACG	0.336
TCTAGGAA	0.315
CGCGACGC	-0.148
CGTCGCAC	-0.243
AATTGGTA	0.113
GTCGCACA	-0.125
ACAACATC	0.195
AGCACGGA	0.102
CGCCTACA	0.224
ACATTACA	0.357
ACAGGAAA	0.453
CAAGCAGC	-0.0458
TGGCAAAA	0.0985
AACACATA	0.312
ACGCCAAG	-0.0211
AGGGTACC	0.0598
CCAACCAC	0.083
ACGTTCTG	-0.0537
GTCGAACA	0.0718

Sequence	PBM E-score
AGGTACAC	0.366
CTTGGCGA	-0.105
AGGTAAAC	0.302
AAGAAGTC	-0.0398
CTGCCTGA	0.223
CGCAGGTA	0.35
ACTTTCCG	-0.182
ATGCAGGC	0.342
AATAGGTG	0.0976
CAAAGGAC	-0.189
CTAGAACC	-0.0352
ATTACATC	0.356
CATGTAAA	0.436
CGGTACGA	-0.155
AGCAGGAG	-0.0982
AGGCAACT	0.484
CTACACAA	0.29
AGGCACTG	0.483
CGTGTATA	0.4
AAAAGATG	0.11
CAGTGTTA	0.212
AGCGTGAT	-0.153
ATTAACAC	0.384
GTGTTGTA	0.283
AAAGGTAG	-0.135

Sequence	PBM E-score
AGATAGCG	-0.0829
GCGTTACC	0.0266
AAAGGGCC	-0.132
ACAGGCCA	0.296
GCGCGTAC	0.117
ATCAGGAA	0.343
CAAGGTAA	0.258
ACGTAATG	0.348
TAACTCCA	-0.179
CGCCACTA	-0.196
CAGTTAGC	-0.274
CGTCGCAA	-0.149
AATCGACA	0.201
AAGGAACC	0.462
GTAGGTTA	0.22
AAGTGCCA	0.0649
ACTCAAAA	-0.0489
ATGCAAAG	0.128
GCTGTGTA	0.354
CTAGGCCC	-0.21
CCGAAGAC	-0.306
GACGTGTA	0.318
CCCAGGCA	0.461
ATCTACAC	0.375
AGGGCCCT	-0.368

Sequence	PBM E-score
AGTGTACA	0.273
CCTATTAC	0.344
CCTGTCGA	0.342
CTGTGTAA	0.41
ACCGTACG	-0.116
GCTCCCCC	-0.288
CCCCGGGG	-0.37
GACATCGC	0.0096
GGACCGTA	-0.201
TAGCTAGA	-0.0751
CTTGCCGA	-0.0816
AGGAACGG	0.463
ATAAGATA	0.0848
AGTGTGTA	0.247
AGCGTGCG	-0.185
ATCTACAA	0.205
CGGGCCAC	-0.257
AACAGCTC	-0.162
ATAAGGCG	0.0672
AGGTACGA	0.346
AATTTTAC	0.222
GTCCTAAA	0.125
CTACAGGA	0.242
ACATGTAT	0.357
CTCGTGTC	0.184

Sequence	PBM E-score
ACACAGGC	0.354
CTTAGGCC	-0.0744
ACTAGGTG	0.125
AAGGTGGC	-0.095
GTTTCCGA	0.122
GCCATGTA	0.383
CCCATGGA	-0.187
GAGGCTAA	-0.134
TACACACA	0.385
AAGCATCC	-0.202
AGGTTGTC	-0.0425
ATACATCC	0.201
TATTTCAA	0.159
GAACATGC	0.202
TGCTAAAA	0.0711
AAGCACGG	0.0983
CTACCAGA	0.0177
TGAAGCCA	-0.0204
GGCGCATA	-0.113
CTACACTA	0.135
GGATTACC	-0.0377
AGACATGA	0.198
TAGCACGA	-0.0559
AGAAGGTA	0.347
ATCTACAT	0.349

Sequence	PBM E-score
GACCTTCA	-0.083
ACGCACTG	0.00111
ATAAGGAA	0.299
CCATGTGA	0.141
ACAGGCGG	-0.015
GACTTGCC	0.127
CCAGGCGA	-0.155
ATGAACAT	0.252
ACACCTTG	0.193
AGGCAAAA	0.467
ACTGCGCA	-0.17
CGGAACGC	-0.0837
CTAAGGTA	0.226
GGATTTAC	0.174
GTAGGAAA	0.429
AGGCACAC	0.487
CGGCATTC	-0.249
GGCATGCA	0.146
CTATTACA	0.378
CTTCCTGC	-0.0264
CCACGATA	-0.107
AGCAGGTC	-0.0131
AAAGTAGC	-0.0505
ACCAGGCC	-0.0646
ACAAGGCG	0.109

Sequence	PBM E-score
AACACACT	0.22
ACATGCCC	0.21
CACGCTTC	0.146
CGCAGGCA	0.482
TGGAAAAA	0.0684
GCGTGTCC	0.0864
GGCGTGAC	0.017
GATCCATA	-0.201
CGCTGTTA	-0.0162
CATTGTGA	-0.0102
CCTGCATA	0.126
CGTGTGCC	0.23
CCTTGTAG	0.311
CAGTGGCG	-0.266
AGAGGAAC	0.0727
CCCTGAAA	-0.0551
GAATGCAA	-0.0468
CGAAGGCG	0.193
ACACTGAC	0.196
ACACACGG	0.182
GGTGCGAC	-0.251
ATAGGCAA	0.486
CCTAGGCG	-0.157
ACTGTGTA	0.349
ACTACGTG	0.0857

Sequence	PBM E-score
ATGTAATA	0.405
GCATGTAA	0.41
CAAGGAAA	0.317
TTAGCTAA	-0.0988
TGTCAAAA	0.241
ACTAGGCC	-0.141
AGAGTTTC	-0.198
ATCAACTG	-0.0772
AGAGCTAT	0.00577
CCCATCTC	-0.269
AGGAACTC	0.396
GAAGATAC	-0.078
ACAGGAAG	0.0333
AGGTACTC	0.333
ACGATCCA	-0.0439
GGATGTAA	0.295
CATTTACA	0.363
CGGGAACA	0.147
CACTGGCC	-0.267
CGATGTAG	0.103
